Results taken from ChEMBL document CHEMBL3433997, “St. Jude Leishmania screening dataset” (2016).

Assays:
Format in all cases: functional
[1] = target: Solute carrier family 2, facilitated glucose transporter member 1 (Homo sapiens) (UniProt P11166); experiment: ST_JUDE_LEISH: Cytotoxicity at 2uM final concentration against transgenic Leishmania Mexicana promastigotes LmGLUT1 that are glucose transport deficient and complemented with the human glucose transporter GLUT1. Activity is measured by DNA content using SYBR green in vitro
Sequence of Solute carrier family 2, facilitated glucose transporter member 1 (Homo sapiens) (P11166 whole entry): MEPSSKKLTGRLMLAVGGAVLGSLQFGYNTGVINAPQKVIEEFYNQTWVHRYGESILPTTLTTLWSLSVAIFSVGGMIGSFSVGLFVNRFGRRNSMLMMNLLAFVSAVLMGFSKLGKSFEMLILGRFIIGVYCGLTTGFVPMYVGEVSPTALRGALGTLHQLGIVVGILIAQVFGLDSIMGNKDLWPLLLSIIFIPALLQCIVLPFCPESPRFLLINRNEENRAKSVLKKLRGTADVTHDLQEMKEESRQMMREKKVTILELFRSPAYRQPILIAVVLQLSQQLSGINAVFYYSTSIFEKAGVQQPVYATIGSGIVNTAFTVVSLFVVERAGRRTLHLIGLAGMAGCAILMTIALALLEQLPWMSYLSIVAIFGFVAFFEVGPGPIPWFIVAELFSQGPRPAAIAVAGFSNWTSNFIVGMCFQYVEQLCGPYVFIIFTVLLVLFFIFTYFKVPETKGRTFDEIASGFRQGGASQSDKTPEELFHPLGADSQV

[2] = target: Hexose transporter 1 (Plasmodium falciparum) (UniProt O97467); experiment: ST_JUDE_LEISH: Cytotoxicity at 2uM final concentration against transgenic Leishmania Mexicana promastigotes LmPfHT that are glucose transport deficient and complemented with the Plasmodium falciparum hexose transporter. Activity is measured by DNA content using SYBR green in vitro
[3] = target: Glucose transporter (Leishmania mexicana) (UniProt O61059); experiment: ST_JUDE_LEISH: Cytotoxicity at 2uM final concentration against transgenic Leishmania Mexicana promastigotes LmGT2 that are glucose transport deficient and complemented with the L. Mexicana glucose transporter 2. Activity is measured by DNA content using SYBR green in vitro

Compound | inhibition [1] [%] | inhibition [2] [%] | inhibition [3] [%]
CC(=O)Nc1cccc(NC(=O)CSc2ccc(-c3nc4ccccc4[nH]3)cn2)c1 | 0.84 | -0.63 | -0.27
Cc1cccc(C(=O)Nc2ccnc(N3CCC(N(C)Cc4cccc(O)c4)CC3)c2)c1 | 2.07 | 1.88 | 3.02
NC(=O)Nc1ccc2cn[nH]c2c1 | -0.02 | 0.57 | 0.33
COCCNCc1cccc(C#Cc2cc3ncnc(Nc4ccc(OCc5cccc(F)c5)c(Cl)c4)c3s2)n1 | 5.28 | 5.8 | 3.62
CCN(CC)S(=O)(=O)c1ccc(C(=O)Oc2ccccc2N(Cc2ccc(OC)cc2)C2=NS(=O)(=O)c3ccccc32)cc1 | 3.69 | 2.22 | 2.59
CC(=O)Nc1nc(C(=O)Nc2ccc(-c3ccc(-c4nc5ccccc5[nH]4)cc3)cc2)cs1 | 4.03 | 2.54 | 3.01
COc1ccc(C2C(C(=O)Nc3cc(C)ccc3OC)c3ccccc3C(=O)N2C)cc1 (stereo not drawn) | 5.62 | 5.84 | 1.74
Cc1csc2nc(C(C)c3ccc(NC(=O)c4cccs4)cc3)oc(=O)c12 (stereo not drawn) | 1.03 | -0.57 | -0.38
CCOC(=O)c1sc(C(C)Nc2ccccc2)nc1-c1ccccc1 (stereo not drawn) | 0.89 | -0.3 | -1.6
COc1ccc2nccc(N3CCCN(CCNCc4ccc5c(n4)NC(=O)CS5)CC3)c2n1 | -4.21 | -0.98 | 3.94
COc1cccc(C2CCN(CCN3CCC(NC(=O)c4ccc(-c5ccc(C#N)cc5)cc4)CC3)CC2)c1 | -1.18 | 0.31 | 0.19
Cc1ccc(NC(=O)c2ccnc(N3CCN(c4ccncc4)CC3)c2)cc1F | 3.18 | 4.4 | 4.05
COc1ccc(Nc2nccc(N3CCC(NS(=O)(=O)c4ccc(NC(C)=O)cc4)C3)n2)cc1 (stereo not drawn) | 2.99 | 2.85 | 3.38
CC(C)CN1C(=O)c2ccc(C(=O)Nc3nccs3)cc2C1=O | 1.07 | 1.52 | 3.65
COc1cc(CNC[C@@H](O)[C@H](Cc2ccccc2)NC(=O)c2cc(C3CCCC3)cc(N3CCCC3=O)c2)cc(OC)c1 | 2.44 | 5.82 | -1.06
OCC1CCCCN1Cc1cccc(-c2cccc(-c3nc4ccccc4[nH]3)c2)c1 (stereo not drawn) | 6.6 | 4.14 | 4.46
NC(=O)Nc1ccc2c(Nc3ccc(OCc4ccccc4)cc3)ncnc2c1 | -1.45 | -0.35 | -2.05
CCOCc1cnc(C)nc1CNC(=O)c1c(C)[nH]c2ccc(C)cc12 | 0.96 | 0.7 | 1.12

Compound | inhibition [1] [%] | inhibition [2] [%] | inhibition [3] [%]
CN1CCN(c2ccnc3ccc(NC(=O)Nc4ccc(Cl)cc4)cc23)CC1 | -1.11 | -0.83 | -1.7
COc1cc2nc(N(C)CC3COc4ccccc4O3)nc(N)c2cc1OC (stereo not drawn) | 3.64 | 1.69 | -0.97
CCOC(=O)c1cc(C(=O)NCCCCN2CCC(c3ccc(CC)cc3OCC)CC2)ccc1-c1ccc(C(F)(F)F)cc1 | 10.1 | 8.59 | 3.34
Cc1cccc2nc(-c3cccc(-c4ccc(NC(=O)CS(C)(=O)=O)cc4)c3)[nH]c12 | -0.47 | 3.33 | 3.81
CC(C)(C)Nc1cc(C(=O)N[C@@H](Cc2ccccc2)[C@H](O)CNC2CCOCC2)cc(N2CCCCS2(=O)=O)c1 | 0.29 | 0.07 | -0.61
CC(C)OC(=O)c1cccnc1SCC(=O)Nc1ccc(C(F)(F)F)cc1Cl | 1.58 | 1.68 | 3.79
COc1ccccc1C1CCN(C2CCC(NC(=O)/C=C/c3cc(C(F)(F)F)cc(C(F)(F)F)c3)CC2)CC1 (stereo not drawn) | -3.08 | -0.91 | -2.77
COc1cccc(NC(=O)NC2CCN(c3ccnc(Nc4cc(OC)c(OC)c(OC)c4)n3)C2)c1 (stereo not drawn) | 1.18 | -1.6 | 5.86
O=C(/C=C/c1ccc(Cl)c(Cl)c1)N1CCC(CCN2CCC(c3c[nH]c4cnccc34)CC2)CC1 | 16 | 11.9 | 5.81
Cc1ccc(F)c(OCC2CCN(c3ncc(C(=O)NC4CC4)cc3Cl)CC2)c1 | -1.14 | 2.1 | 1.1
CCNc1cc(C)nc(Nc2ccc(NS(=O)(=O)c3cc(OC)ccc3OC)cc2)n1 | 16.8 | 12.1 | 5.24
CN1CCC(N2CCN(C(=O)c3cccc(-c4cccc(-c5nc6ccccc6[nH]5)c4)c3)CC2)CC1 | 0.86 | 2.54 | 2.11
CN(CCCCCNC(=O)/C=C/c1ccc(Cl)c(Cl)c1)CCc1c[nH]c2ccccc12 | 20.6 | 20 | 12.6
c1ccc2[nH]c(-c3ccc(-c4ccc(CN5CCCCC5)cc4)s3)nc2c1 | 0.97 | 0.62 | -0.34
COc1ccc(C2CCN(CCCCNC(=O)c3ccc(NC(=O)c4ccc(Cl)cc4)cc3)CC2)c(C)c1 | -0.79 | -0.57 | -2.18
OCC1CCN(Cc2cccc(-c3cccc(-c4nc5cc(C(F)(F)F)ccc5[nH]4)c3)c2)CC1 | 2.74 | 0.35 | 0.14
C=CCN1C(=O)c2[nH]nc(-c3cc(C)c(C)cc3O)c2C1c1cccc(Br)c1 (stereo not drawn) | 2.03 | 1.25 | 1.27
COc1cc2nc(N3CCC(CNC(=O)c4ccc(C(C)=O)cc4)CC3)nc(N)c2cc1OC | 2.39 | 2.18 | 3.9
